In PubChem BioAssay (NCATS) one finds Potency and outcome data, which are given here for 14 compounds.

Values joined by “and” are separate entries in the source; they are usually repeats but may differ in a detail not shown here. Equal values may be shown once. Inconclusive results are not listed. Active and inactive are the calls of the source. Calls follow the shape of the dose curve; as a rule, active = well fitted curve in the direction sought with a large enough effect; inconclusive = small, poorly fitted or top-dose-only effect, or another doubt; inactive = no such curve, though single readings can be large; an effect the other way counts as inactive or inconclusive.

Test [1] in a line: Cellular Toxicity (caspase-3) Jurkat (AID 655).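 Also: cells exposed to compound for 16 h at 37 °C before reading.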 Also: potency is read from the fitted curve at half-maximal effect. Summed up: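 Luminescent caspase-3/7 readout (aminoluciferin substrate cleavage) in human T-cell leukemia Jurkat cells after 16 hr compound exposure. Concentration-response normalized to DMSO and 100 uM tamoxifen; AC50 by standard Hill equation.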
Test [2] can be described thus: Cellular Toxicity (caspase-3) HUV-EC-C (AID 656). Summed up: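 Luminescent caspase-3/7 activation (aminoluciferin substrate cleavage) in HUV-EC-C cells after 16 hr compound exposure, 37°C. Signal normalized to DMSO basal and 100 uM tamoxifen as 100%; AC50 from concentration-response fitted with the Hill equation.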
A short description of test [3]: Cellular Toxicity (caspase-3) SHSY5Y (AID 657).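 Also: cells exposed to compound for 16 hours at 37 °C.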 Also: potency is read from the fitted curve at half-maximal effect. Put shortly: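 Luminescent caspase-3/7 readout (aminoluciferin release) in SH-SY5Y cells after 16 h compound exposure in complete medium. Activity scaled between DMSO basal and 10 uM staurosporine as 100%; concentration-response fitted to Hill equation for AC50.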
The nature of test [4]: Cellular Toxicity (caspase-3) BJ (AID 658). Summed up: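 qHTS, BJ fibroblasts, 1000 cells/well; 5 hr preincubation, 16 hr compound, 37 °C; Caspase-Glo 3/7 reagent, 1 hr RT; luminescence. DMSO = 0%, 10 uM staurosporine = 100%. Hill-equation AC50.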
Test [5] can be described thus: Cellular Toxicity (caspase-3) MRC-5 (AID 659). Put shortly: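 MRC-5 fibroblasts, 1500/well; 16 h cpd, 37 °C; Caspase-Glo 3/7, 1 h RT; lumi read. Norm: DMSO = 0%, 10 uM staurosporine = 100%. Hill-fit AC50 from qHTS conc-response.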
Test [6] is described as follows: Cellular Toxicity (caspase-3) Mesangial (AID 660).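 Also: combined caspase 3 and 7 activity read by Caspase-Glo luminescence; cells exposed to compound for 16 h before the caspase read.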 Put shortly:
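Seed cells derived from normal human renal glomeruli, incubate 5 h, add compounds across concentrations and incubate 16 h at 37 °C. Caspase 3/7 activation is then quantified by luciferase light, with AC50 derived by Hill modeling.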

Test [7] in a line: Cellular Toxicity (caspase-3) SK-N-SH (AID 661). Summed up: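 Cells were seeded and incubated 5 hr at 37 °C, dosed with compound over a concentration range for 16 hr, then given Caspase-Glo 3/7 reagent for 1 hr at room temperature before luminescence reading.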
The nature of test [8]: Cellular Toxicity (caspase-3) H-4-II-E (AID 663). Also: potency is read from the fitted curve at half-maximal effect.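 As to caspase-3 activation: cells exposed to compound for 16 hr before readout.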 To be noted: Potency: caspase-3 activation. Put shortly: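 H-4-II-E rat hepatoma, 1500 cells/well, 5 hr settle at 37 °C; compound 16 hr, 37 °C, complete medium; Caspase-Glo 3/7, 20 min RT; luminescence. DMSO = 0%, 100 uM tamoxifen = 100%; Hill-equation AC50.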
Test [9] in a line: Cellular Toxicity (caspase-3) Hek293 (AID 664).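 Also: cells exposed to compound for 16 h at 37 °C before readout.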 Put shortly:
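qHTS, HEK293 (human embryonic kidney), 16 h cpd exposure in complete medium. Caspase-3/7 activation = luminescence increase; normalized to DMSO/100 uM tamoxifen; Hill-fit AC50.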

A short description of test [10]: Cellular Toxicity (caspase-3) N2a (AID 665).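 Also: compound exposure lasted 16 h at 37 °C before readout.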 Summed up: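 Caspase-3/7 activation, measured as increased luminescence from aminoluciferin release, is quantified in mouse N2a cells exposed to compounds for 16 h. Values are normalized to DMSO and 10 uM staurosporine, with AC50 derived by Hill modelling.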
Test [11] in a line: Cellular Toxicity (caspase-3) NIH 3T3 (AID 666).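 Also: caspase signal read after 16 h compound exposure.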 Also: potency is read from the fitted curve at half-maximal effect. Put shortly: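 Cells were plated at 1000 per well and incubated 5 hr at 37°C, then compound was added for 16 hr. Caspase-Glo 3/7 reagent followed for 20 min at room temperature before luminescence was read.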
The target of test [12] is Cytochrome P450 3A4 (Homo sapiens) (UniProt P08684). The test is described as follows: qHTS Assay for Inhibitors and Substrates of Cytochrome P450 3A4 (AID 884). Also: series mostly up to about 57 µM; nearly all actives have a fitted effect of over 50% in size. Summed up: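 Luminescent readout of luciferin produced by CYP3A4 (20 nM) dealkylation of Luciferin-PPXE, 25 uM (its KM). NADPH-driven reaction ran 60 min at RT after 10 min compound preincubation; data scaled to 57 uM ketoconazole as 100% inhibition.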
Cytochrome P450 3A4 (Homo sapiens), sequence (P08684 whole entry, looked up): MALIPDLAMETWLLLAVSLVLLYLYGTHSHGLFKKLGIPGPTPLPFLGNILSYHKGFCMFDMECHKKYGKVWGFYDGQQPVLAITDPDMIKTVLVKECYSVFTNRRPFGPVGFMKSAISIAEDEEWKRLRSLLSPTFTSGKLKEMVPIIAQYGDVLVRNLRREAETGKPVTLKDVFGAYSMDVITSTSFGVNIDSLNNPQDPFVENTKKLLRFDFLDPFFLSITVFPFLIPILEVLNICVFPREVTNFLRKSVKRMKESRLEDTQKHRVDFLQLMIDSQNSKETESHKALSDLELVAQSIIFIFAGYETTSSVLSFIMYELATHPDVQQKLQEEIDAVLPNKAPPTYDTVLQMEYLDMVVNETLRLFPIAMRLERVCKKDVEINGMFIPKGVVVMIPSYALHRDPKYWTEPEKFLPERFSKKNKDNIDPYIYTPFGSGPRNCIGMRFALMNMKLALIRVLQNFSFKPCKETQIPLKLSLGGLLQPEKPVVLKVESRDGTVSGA
(In general: qHTS replaces the single test concentration by a dilution series.)

A short description of test [13]: Confirmation and Secondary Assay for Modulators of Hemoglobin Beta Chain Splicing at IVS2 654 locus (AID 910).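 Also: HeLa cells stably carrying EGFP split by mutant beta-globin IVS2-654 intron.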 Summed up: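 HeLa cells stably expressing EGFP interrupted by β-globin IVS2-654 intron, seeded overnight in Opti-MEM/2% FCS, then treated 2 days at 37 °C. Restored splicing read as total peak GFP intensity per well by laser scanning cytometry (488 nm excitation, 500–520 nm emission); 500 nM antisense PNA as control.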

In test [14] the target is Guanine nucleotide-binding protein G(i) subunit alpha-1 (Homo sapiens) (UniProt P63096). The test is described as follows: qHTS Assay for Inhibitors of RGS12 GoLoco Motif Activity (Green Fluorophore) (AID 879).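 Also: negative values mean loss of peptide binding seen as reduced polarization.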 Put shortly: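 A drop in FITC polarization marked displacement of the FITC-tagged RGS12 GoLoco peptide (10 nM) from Gαi1 (50 nM). Compounds were incubated 10 min at room temperature in Tris pH 7.5 buffer containing 150 mM NaCl, 0.1 mM GDP and 0.05% NP40; unlabeled peptide titration served as control.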
Guanine nucleotide-binding protein G(i) subunit alpha-1 (Homo sapiens), sequence (P63096 whole entry, looked up): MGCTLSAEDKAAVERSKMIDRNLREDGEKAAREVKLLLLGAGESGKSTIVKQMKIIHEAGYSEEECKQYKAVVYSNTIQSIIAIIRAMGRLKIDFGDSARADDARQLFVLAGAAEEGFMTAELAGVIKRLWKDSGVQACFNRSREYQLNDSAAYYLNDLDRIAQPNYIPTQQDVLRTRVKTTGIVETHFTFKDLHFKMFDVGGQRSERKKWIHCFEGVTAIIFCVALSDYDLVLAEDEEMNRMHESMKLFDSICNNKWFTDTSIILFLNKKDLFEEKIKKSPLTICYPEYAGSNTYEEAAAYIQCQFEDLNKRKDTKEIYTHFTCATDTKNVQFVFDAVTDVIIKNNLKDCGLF

Test [15] deals with Cytochrome P450 2C9 (Homo sapiens) (UniProt P11712). The test is described as follows: qHTS Assay for Inhibitors and Substrates of Cytochrome P450 2C9 (AID 883). Also: nearly all actives have a fitted effect of over 60% in size. Put shortly: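 Human CYP2C9 (10nM) with Luciferin-H at 100uM (its KM) in 25mM KPO4; compound preincubated 10 min at 37C, then NADPH regeneration for 60 min at 37C. Luciferin read by luminescence after detection reagent; normalized to 57uM sulphaphenazole as full inhibition.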
Cytochrome P450 2C9 (Homo sapiens), sequence (P11712 whole entry, looked up): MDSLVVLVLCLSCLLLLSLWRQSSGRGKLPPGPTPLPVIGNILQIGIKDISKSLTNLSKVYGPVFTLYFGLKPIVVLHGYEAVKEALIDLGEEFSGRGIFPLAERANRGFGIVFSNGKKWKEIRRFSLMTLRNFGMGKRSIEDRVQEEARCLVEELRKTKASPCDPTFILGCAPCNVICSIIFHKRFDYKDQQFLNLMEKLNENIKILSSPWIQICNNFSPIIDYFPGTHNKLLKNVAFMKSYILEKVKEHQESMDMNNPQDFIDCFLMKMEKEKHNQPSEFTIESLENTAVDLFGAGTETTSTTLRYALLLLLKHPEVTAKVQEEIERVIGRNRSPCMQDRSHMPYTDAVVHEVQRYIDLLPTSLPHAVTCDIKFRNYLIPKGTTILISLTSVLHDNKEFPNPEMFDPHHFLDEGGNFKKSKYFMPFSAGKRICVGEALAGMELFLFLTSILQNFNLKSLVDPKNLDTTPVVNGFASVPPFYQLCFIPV

The target in test [16] is Cytochrome P450 3A4 (Homo sapiens) (UniProt P08684). Put plainly: qHTS Assay for Activators of Cytochrome P450 3A4 (AID 885). Also: nearly all actives have a fitted effect of over 65% in size. Put shortly:
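Human CYP3A4 dealkylates Luciferin-PPXE to luciferin, which luciferase detection converts to light. Substrate was at its KM (25uM), buffer 200mM KPO4, reaction 60 min at RT.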

Test [17] deals with Cytochrome P450 2D6 (Homo sapiens) (UniProt P10635). The test is described as follows: qHTS Assay for Inhibitors and Substrates of Cytochrome P450 2D6 (AID 891). Also: potency is read from the fitted curve at half-maximal effect; nearly all actives have a fitted effect of over 60% in size. Summed up: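 Luminescent read-out of luciferin formed by 5 nM human CYP2D6 demethylating 30 uM Luciferin-ME EGE (Km level) over 60 min at room temperature after NADPH regeneration addition. Data normalized to full inhibition by 1.43 uM quinidine.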
Cytochrome P450 2D6 (Homo sapiens), sequence (P10635 whole entry, looked up): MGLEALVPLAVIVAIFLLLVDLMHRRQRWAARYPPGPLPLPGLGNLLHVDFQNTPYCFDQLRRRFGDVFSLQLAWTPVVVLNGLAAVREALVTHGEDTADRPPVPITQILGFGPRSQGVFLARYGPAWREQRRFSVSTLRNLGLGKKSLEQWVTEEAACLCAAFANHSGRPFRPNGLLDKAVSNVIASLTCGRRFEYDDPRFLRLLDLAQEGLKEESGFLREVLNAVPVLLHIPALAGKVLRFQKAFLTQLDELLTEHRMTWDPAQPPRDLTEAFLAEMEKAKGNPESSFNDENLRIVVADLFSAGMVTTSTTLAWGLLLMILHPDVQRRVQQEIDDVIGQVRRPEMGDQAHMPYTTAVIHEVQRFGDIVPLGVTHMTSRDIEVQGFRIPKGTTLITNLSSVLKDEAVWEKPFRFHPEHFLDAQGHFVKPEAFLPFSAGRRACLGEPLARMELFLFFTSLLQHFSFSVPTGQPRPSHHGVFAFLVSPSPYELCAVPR

In test [18] the target is Cytochrome P450 2C19 (Homo sapiens) (UniProt P33261). The test is described as follows: qHTS Assay for Inhibitors and Substrates of Cytochrome P450 2C19 (AID 899). Also: nearly all actives have a fitted effect of over 60% in size. Summed up: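 5 nM human CYP2C19 with 10uM Luciferin-H EGE (at KM) in 50mM KPO4, compound preincubated 10 min at 37C, then NADPH regeneration for 60 min at 37C. Luciferin read by luminescence after detection reagent; normalized to 57uM ketoconazole as full inhibition.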
Cytochrome P450 2C19 (Homo sapiens), sequence (P33261 whole entry, looked up): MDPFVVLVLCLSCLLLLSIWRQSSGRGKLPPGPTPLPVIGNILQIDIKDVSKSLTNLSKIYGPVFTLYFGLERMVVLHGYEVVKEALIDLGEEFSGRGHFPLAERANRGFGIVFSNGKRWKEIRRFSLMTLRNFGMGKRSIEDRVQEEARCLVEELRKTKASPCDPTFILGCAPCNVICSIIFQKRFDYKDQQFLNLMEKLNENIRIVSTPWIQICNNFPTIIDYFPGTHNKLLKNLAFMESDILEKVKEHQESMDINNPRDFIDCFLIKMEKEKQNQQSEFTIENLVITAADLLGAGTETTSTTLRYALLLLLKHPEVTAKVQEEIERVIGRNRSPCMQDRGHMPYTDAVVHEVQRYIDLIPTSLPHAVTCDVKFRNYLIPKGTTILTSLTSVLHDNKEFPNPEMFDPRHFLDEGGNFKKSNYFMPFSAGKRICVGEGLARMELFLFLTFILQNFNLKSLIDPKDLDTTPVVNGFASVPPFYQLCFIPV

Test [19] can be described thus: qHTS Assay for Identification of Small Molecule Agonists for Thrombopoietin (TPO) Signaling Pathway (AID 917). Put shortly:
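Ba/F3 (mouse) + hTPO receptor + GpIIb-promoter luciferase; IL-3 withdrawn overnight; compound + 26 pM TPO (EC50), 24 hrs, 37 C, 5% CO2; Steadylite luminescence, 10 min RT.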

`CCCCC(CC)COC(=O)c1ccccc1C(=O)O` (stereo unspecified): the Potency entry in test [1], in test [3], in test [8], in test [11] and in test [12] was “inactive” each time. For the same compound, the outcome in test [2], in [4], in test [5], in test [6], in test [7] and in test [9] was inactive. Further, the outcome in test [10] was inactive.

On to `CC(=O)OC/C=C(C)/C=C/C=C(C)/C=C/C1=C(C)CCCC1(C)C`, for which the Potency entry in test [1], in test [3], in test [8] and in [11] was “inactive” throughout. Further, the result in [2], in test [4], in [5], in test [6], in test [7] and in test [10] was inactive. In addition, the result in test [13] was inactive.

Regarding `CCCCCCCCCCCCCCCC[n+]1ccccc1`, the compound was called inactive in test [2], in [6] and in test [9]. In addition, the Potency entry in test [3] and in test [11] was “inactive” in each case.

Consider `Brc1ccccc1-c1ccccc1`, for which the Potency entry in test [1], in test [3], in test [8], in test [11] and in test [12] was “inactive” throughout. For the same compound, the compound was classed as inactive in [2], in test [4], in test [5], in test [6], in test [7] and in test [9]. In test [10], the outcome was inactive.

In the case of `Cn1cnc2c(NCc3ccccc3)nc(NCCO)nc21`, the compound was called inactive in [14] and in test [19]. The Potency entry in [15], in test [16] and in test [18] was “inactive” each time. In test [17], the Potency was 3.16 µM (active) and 1.26 µM (active).

As for `C1=CC2C3C=CC(C3)C2C1` (stereo unspecified), the Potency result in [1], in test [3], in test [8], in test [11] and in test [12] was “inactive” throughout. Besides, the call in [2], in test [4], in test [5], in test [6], in [7] and in [9] was inactive. In [10], the compound was called inactive.

For `COc1cc(C=O)ccc1O`, the Potency entry in test [1], in test [3], in test [8], in test [11] and in test [12] was “inactive” throughout. The outcome in [2], in [4], in test [5], in test [6], in [7] and in [9] was inactive. Besides, in [10], the compound was called inactive.

Turning to `Nc1ccc(O)cc1`, the Potency result in test [1] and in [11] was “inactive” each time. Also, the result in test [2], in test [4], in test [5], in [6], in [7] and in test [9] was inactive. Further, in test [10], the call was inactive.

Regarding `Nc1c2ccccc2nc2ccccc12`, the Potency is 31.6 µM (active) in test [1], 39.8 µM (active) in test [3], 31.6 µM (active) in test [8] and 39.8 µM (active) in [11]. Further, the call in test [2], in test [5], in [6] and in test [13] was inactive.

`Nc1cccc2c(N)cccc12`: the Potency entry in test [1], in test [3], in test [8] and in [11] was “inactive” in each case. The call in test [2], in test [4], in test [5], in [6], in test [7] and in [9] was inactive. Moreover, the call in test [10] was inactive.

Regarding `O=C(Oc1ccccc1)c1ccccc1O`, the Potency entry in [1], in [3], in test [8], in [11] and in [12] was “inactive” in each case. In addition, the result in [2], in [4], in test [5], in test [6], in test [7] and in test [9] was inactive. Moreover, the call in [10] was inactive.

In the case of `CCCC(=O)c1cc(O)c(O)cc1O`, the Potency result in test [1], in [3], in test [8], in [11] and in test [12] was “inactive” each time. Moreover, the compound was called inactive in test [2], in test [4], in [5], in test [6], in [7] and in test [9]. In addition, the outcome in test [10] was inactive.

As to `Oc1ccccc1`, the Potency entry in [1], in test [3], in [8], in [11] and in [12] was “inactive” in each case. Moreover, the compound was classed as inactive in [2], in test [4], in test [5], in test [6], in [7] and in test [9]. The call in test [10] was inactive.

With `CC(C)C(C)(C)C(C)(C)C(C)(C)S`, the Potency result in test [1], in test [3], in [8], in test [11] and in test [12] was “inactive” in each case. Moreover, the compound was classed as inactive in test [2], in [4], in test [5], in [6], in [7] and in test [9]. Also, in [10], the compound was called inactive.
